This passage reports outcome results from PubChem BioAssay (EPA / NIEHS).

Inconclusive results are not listed. Activity calls are given as the source filed them. How the source made its calls: active means hit-call score of the fitted dose curve at least 0.9, where 1 is the maximum; inconclusive means response in the unintended direction; inactive means score below 0.9.

human Vitamin D Receptor (VDR), VDR (gene 7421), sequence (P11473 whole entry, looked up): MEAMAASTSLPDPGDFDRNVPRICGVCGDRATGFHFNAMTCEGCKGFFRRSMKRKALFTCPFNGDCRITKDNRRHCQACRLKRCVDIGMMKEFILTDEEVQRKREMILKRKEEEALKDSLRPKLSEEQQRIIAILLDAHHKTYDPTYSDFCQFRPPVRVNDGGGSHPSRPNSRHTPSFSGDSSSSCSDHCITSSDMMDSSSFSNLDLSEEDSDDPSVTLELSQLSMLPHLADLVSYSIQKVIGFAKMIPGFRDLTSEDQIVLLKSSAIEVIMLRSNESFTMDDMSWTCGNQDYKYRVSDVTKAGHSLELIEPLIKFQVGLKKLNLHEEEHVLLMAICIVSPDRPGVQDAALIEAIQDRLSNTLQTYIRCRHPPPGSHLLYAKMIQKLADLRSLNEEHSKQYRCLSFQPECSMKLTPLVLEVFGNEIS

This experiment addresses human Vitamin D Receptor (VDR), VDR (gene 7421) (UniProt P11473). Briefly: ATG_VDR_TRANS: Attagene TRANS-FACTORIAL HepG2 Assay for human Vitamin D Receptor (VDR) (AID 2283022). The protocol:
ATG_TRANS is a cell-based, multiplexed-readout assay that uses HepG2, a human liver cell line, with measurements taken at 24 hours after chemical dosing in a 24-well plate.ATG_VDR_TRANS is one of 30 assay component(s) measured or calculated from the ATG_TRANS assay. It is designed to make measurements of mRNA induction, a form of inducible reporter, as detected with fluorescence intensity signals by Reverse transcription polymerase chain reaction (RT-PCR) and Capillary electrophoresis technology.Data from the assay component ATG_VDR_TRANS was analyzed into 1 assay endpoint. This assay endpoint, ATG_VDR_TRANS, was analyzed in the positive analysis fitting direction relative to DMSO as the negative control and baseline of activity. Using a type of inducible reporter, measures of mRNA for gain-of-signal activity can be used to understand the reporter gene at the transcription factor-level as they relate to the gene VDR. Furthermore, this assay endpoint can be referred to as a primary readout, because this assay has produced multiple assay endpoints where this one serves a reporter gene function. To generalize the intended target to other relatable targets, this assay endpoint is annotated to the nuclear receptor intended target family, where the subfamily is non-steroidal.
Human liver HepG2 cells are transiently transfected with multiple reporter transcription units (MRTUs) in 6-well plates using FuGene 6 reagent (Roche; 3 ml FuGene/1 mg DNA). The MRTU constructs are regulated by a cis-regulating element (promoter). […] A major difference between the CIS and TRANS system is that in CIS activities of endogenous TFs are measured, whereas the TRANS assay evaluates changes in activities of exogenous, chimeric NR-Gal4 proteins. […] At the end of 24 hour incubation, total RNA was isolated using TriZol reagent (Invitrogen). The isolated RNA is then reverse-transcribed using oligo(dT) primer and Mo-MLV reverse transcriptase (Invitrogen) with DNAse I (Ambion) treatment for 30 min. The one-tenth of the produced cDNA was amplified by PCR using Taq DNA polymerase (Invitrogen) and two reporter sequence-specific primers. The PCR products were fluorescently labeled by primer extension with 6-arboxyfluorescein (6-FAM) 5'-labeled reporter sequence-specific primer (2 min at 95 C, 20 s at 68 C and 10 min at 72 C) and these products were digested with 5U of HpaI (New England Biolabs) for 2h at 37 C. The fragments were purified using Qiaquick PCR columns (Qiagen), analyzed on an ABI 3130xL genetic analyzer (Applied Biosystems) with peak positions identified by using a set of X-rhodamine (ROX)-labeled MapMarker1000 molecular weight standards (BioVentures). The raw capillary electrophoresis data was processed using Attagraph software (Attagene).
Take `O=[N+]([O-])c1cc(N(CCO)CCO)ccc1NCCO`: the compound was called inactive.
Regarding `N#CCCNCCC#N`, the call was inactive.
`CC(C)=CC(=O)O`: the compound was classed as inactive.
For the compound `CCNC(=S)NCC`, the call was inactive.
Under `C=C1CC/C=C(\C)CC[C@@H]2[C@@H]1CC2(C)C` stands “inactive”; under `C=CCOC(=O)/C=C\C(=O)OCC=C`, “inactive”; under `CC(CCO)CC(C)(C)C` (stereo not given), “inactive”.
Turning to `Nc1cc([N+](=O)[O-])ccc1C(=O)O`, the compound was classed as inactive.
As to `O=C(OCc1ccccc1)c1ccccc1O`, the result was inactive.
On to `CCCCC/C=C\C=C\C(=O)OCC`, for which the compound was classed as inactive.
Take `C=CC(C)CCCC(C)(C)O` (stereo not given): the compound was called inactive.
In the case of `CCOC(=O)CC(C)C`, the outcome was inactive.
As to `C=C(C)C(N)=O`, the compound was called inactive.
Take `CCCCN(CCCC)CCCCCCN(CCCC)CCCC`: the compound was classed as inactive.
For the compound `CCCCCCOC(C)=O`, the result was inactive.
Under `CC(=O)Nc1cc(S(=O)(=O)O)cc2cc(S(=O)(=O)O)c(N=Nc3ccccc3)c(O)c12` stands “inactive”; under `CCC(=O)OC/C=C(\C)CCC=C(C)C`, “inactive”.
`NC(=O)c1cnccn1`: the compound was called inactive.
For the compound `c1ccc2c(c1)-c1ccc3ccc4cccc5cc-2c1c3c45`, the compound was called inactive.
In the case of `CCOC(=O)COC(=O)c1ccccc1C(=O)OCC`, the outcome was inactive.
Take `O=S(=O)(O)CCCN1CCOCC1`: the compound was classed as inactive.
Under `CC(=O)OCC=C(C)CCC=C(C)CCC=C(C)C` stands “inactive”; under `Brc1cc(Br)cc(Br)c1`, “inactive”; under `CC(C)(C)C1CCC(O)CC1` (stereo not given), “inactive”.
Under `CC(=N[Si](C)(C)C)O[Si](C)(C)C` stands “inactive”.
Under `CC1=CC[C@@H]2C[C@H]1C2(C)C` stands “inactive”.
With `CC(C)(C)c1cccc(O)c1`, the compound was called inactive.
Regarding `CC(=O)OC/C=C(C)/C=C/C=C(C)/C=C/C1=C(C)CCCC1(C)C`, the call was inactive.
As to `CC1(C)CC(=O)CC(C)(C)N1`, the call was inactive.
Regarding `COC(=O)C(C)Oc1ccc(Oc2ncc(C(F)(F)F)cc2Cl)cc1` (stereo not given), the compound was classed as inactive.
Take `CCC(C)(C)c1cc(O)c(C(C)(C)CC)cc1O`: the compound was called inactive.
For `O=C(c1ccc(OCCN2CCCCC2)cc1)c1c(-c2ccc(O)cc2)sc2cc(O)ccc12`, the call was inactive.
As for `CC1(C)[C@H](C=C(Cl)Cl)[C@H]1C(=O)OCc1cccc(Oc2ccccc2)c1`, the result was inactive.
In the case of `COc1ccc(N)c(C)c1`, the outcome was inactive.
Next, `CCCCCCCCSCc1cc(C)c(O)c(CSCCCCCCCC)c1`: “inactive”; `CCCCCC(=O)O[C@]1(C(C)=O)CC[C@H]2[C@@H]3CCC4=CC(=O)CC[C@]4(C)[C@H]3CC[C@@]21C`: “inactive”; `CCCCCCCCCCOC(=O)c1ccccc1C(=O)OCCCCCCCC`: “inactive”.
Under `CC(C)(C)c1ccc(S)cc1` stands “inactive”.
For the compound `O=C1OCc2ccccc21`, the compound was classed as inactive.
Take `CCC(C)(CCCC(C)C)OC(C)=O` (stereo not given): the compound was classed as inactive.
